Assay results published in PubChem BioAssay (NCI).
About 83,000 compounds went through this panel and 20% of them were active in at least one assay; those are over-represented in the sample as a whole.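 Cell lines were cultured in 96-well plates, exposed to a single compound concentration, and assessed for percent growth 48 hours later.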 A number with no mark means an inactive call. Active and inactive are the calls of the source. Rule for the calls: active = growth percent below 10; inactive = the rest.

Tests used:
Assay in all cases: NCI-60 one-dose screen, 48 h (100 = growth as untreated, 0 = no growth, -100 = all killed)
Details in all cases: 10 µM unless noted
[1] = test system: T-47D breast
[2] = test system: BT-549 breast
[3] = test system: MDA-MB-435 melanoma
[4] = test system: SW-620 colon
[5] = test system: MCF7 breast
[6] = test system: HCT-116 colon
[7] = test system: HCC-2998 colon
[8] = test system: KM12 colon

| Structure (SMILES) | growth [1] | growth [2] | growth [3] | growth [4] | growth [5] | growth [6] | growth [7] | growth [8] |
| --- | --- | --- | --- | --- | --- | --- | --- | --- |
| O=P(O)(c1ccccc1)c1ccccc1I | 84.5% | 100% | 104% | 94.9% | 96.6% | 76.7% | 107% | 103% |
| O=C(/C=C/c1ccc2ccccc2c1)Nc1ncc(Cc2ccccc2)s1 | 25.7% | 72.5% | 66.1% | 42.6% | 50.3% | 21% | 92% | 64.4% |
| Fc1ccc2c(c1)c(-c1nc(-c3c[nH]c4ncccc34)cs1)cn2CCCN1CCCCC1 | 67.5% | 88.8% | -20% (active) | -34.9% (active) | 21.6% | 45.3% | 98.8% | 68.3% |
| CC1(C)c2ccccc2C(=O)C1(Br)Cc1ccccc1 (stereo unspecified) | 60.6% | 105% | 61.3% | 36.6% | 81.3% | 54.9% | 78.4% | 90.9% |
| Fc1ccc(Nc2nc(Nc3ccc(-c4nc5ccccc5[nH]4)cc3)nc(N3CCCC3)n2)cc1 | 44.6% | 85.1% | 98.1% | 0.692% (active) | 32.7% | -53.6% (active) | 55.7% | 83.8% |
| C(=C\c1c[nH]c2ccccc12)/c1ccc2ccccc2n1 | 68.4% | 68.8% | 93% | 107% | 63.7% | 65.9% | 97.8% | 52.4% |
| COc1ccc(/C=C2\N=C(c3ccccc3)N(c3cc(OC)c(OC)cc3C(=O)N3N=C(C)CC3=O)C2=O)cc1 | 71.2% | 90.1% | 93.4% | 108% | 89.7% | 89.6% | 113% | 91.1% |
| COc1ccc(-c2cc(=O)oc3ccc(Cl)cc23)cc1F | 50.5% | 18.9% | -21.1% (active) | 23.5% | 17.4% | 5.47% (active) | 19.6% | 11.2% |
| Nc1ncnc2nc(Br)[nH]c12 | 89.4% | 95.6% | 104% | 106% | 99.9% | 92.4% | 109% | 102% |
| Cc1[c-]onc1C.Cc1[c-]onc1C.[Ag].[Ag].[NH-]S(=O)(=O)c1ccc(N=Nc2cc(N=Nc3ccc(S([NH-])(=O)=O)cc3)c3c(NC(=O)C(Cl)Cl)cccc3c2OC(=O)C(Cl)Cl)cc1 | -11.9% (active) | 94.6% | 74.3% | 58.1% | 35.7% | 71.9% | 107% | 71.5% |
| CCOC(=O)c1ccc2c(c1)[n+](=O)c(C(=O)C1CCCS1)c(C(F)(F)F)n2[O-] (stereo unspecified) | -70.5% (active) | -93.4% (active) | -80.5% (active) | -82.4% (active) | -68.1% (active) | -96.2% (active) | -89% (active) | -90.4% (active) |
| COC(=O)[C@]12CC[C@@H](C(/C=C/c3cccnc3)=N/O)[C@@H]1[C@H]1CC[C@@H]3[C@@]4(C)CC(=C/c5cccnc5)/C(=N/O)C(C)(C)[C@@H]4CC[C@@]3(C)[C@]1(C)CC2 | 27.3% | 22.8% | 36.2% | 45.5% | 25.6% | 18.9% | 45.9% | 37.7% |
| CN(C)c1ccc(N=C2C=CC(=O)C=C2)cc1 | 60.6% | 31.3% | 74.5% | 96.3% | 72.3% | 74.3% | 94.3% | 97.1% |
| Cc1oc(-c2ccccc2Cl)cc1C(=O)Nc1ccc(S(N)(=O)=O)cc1 | 83.2% | 104% | 102% | 108% | 92.7% | 102% | 103% | 101% |
| COc1ccccc1CNc1nc(N)nc2[nH]c3ccc(O)cc3c12 | 32.1% | 62.8% | -27.6% (active) | 25.9% | 19.2% | 31% | 67% | 22.4% |
| COc1cnc2c(c1)C(=O)c1c-2n(CCCN2CCN(CCO)CC2)c(=O)c2cc([N+](=O)[O-])ccc12 | 64.4% | 65.6% | 40.8% | -48.8% (active) | -6.37% (active) | -87.6% (active) | 80% | 32.4% |

| Structure (SMILES) | growth [1] | growth [2] | growth [3] | growth [4] | growth [5] | growth [6] | growth [7] | growth [8] |
| --- | --- | --- | --- | --- | --- | --- | --- | --- |
| NCCn1cc(-c2nc(-c3c[nH]c4ncccc34)cs2)c2cc(Br)ccc21 | 44.8% | 97.8% | 84.8% | 7.12% (active) | 30.7% | 66.6% | 100% | 65.2% |
| CN(C)c1cccc2[nH]c(-c3[nH]ncc3Nc3ccnc(N)n3)nc12 | -18.3% (active) | -31.5% (active) | -90% (active) | -5.42% (active) | -46.1% (active) | -40.8% (active) | -41.9% (active) | -31.8% (active) |
| Cn1cc(-c2nc(-c3cn(C)c4ncccc34)cs2)c2ccccc21 | 42% | 48.3% | -18.6% (active) | 27% | 15.9% | 14.6% | 67.4% | 22.5% |
| Fc1ccc2nc(-c3cc(-c4ccc5c(c4)OCO5)n[nH]3)[nH]c2c1 | 50.4% | 27.5% | 46.4% | 37.2% | 59.3% | 49.6% | 71.9% | 16.1% |
| COc1cnc2c(c1)C(=O)c1c-2n(CCCNCCN2CCOCC2)c(=O)c2cc([N+](=O)[O-])ccc12 | 15.7% | 13.4% | 13.7% | -55.2% (active) | 3.37% (active) | -60.4% (active) | -73.3% (active) | -38.1% (active) |
| COc1cnc2c(c1)C(=O)c1c-2n(CCCNC(C)C)c(=O)c2cc([N+](=O)[O-])ccc12 | -24.9% (active) | -63.1% (active) | -95.8% (active) | -38.8% (active) | -47.4% (active) | -51% (active) | -83.4% (active) | -39.8% (active) |
| CCN1CCN(C(=O)[C@]23CCC(C)(C)C[C@@H]2C2=CC[C@@H]4[C@@]5(C)C/C(=C/c6cccnc6)C(=O)C(C)(C)[C@@H]5CC[C@@]4(C)[C@]2(C)CC3)CC1 | 20.1% | 25.7% | 34.9% | 27.6% | 5.68% (active) | 13.3% | 18.9% | 33.8% |
| Cn1cc(-c2csc(-c3cn(CCCN4CCCCC4)c4ccccc34)n2)c2cccnc21 | 92.5% | 72.7% | -87.7% (active) | -65.3% (active) | -77.2% (active) | -95% (active) | 99% | -62.8% (active) |
| COc1ccc2c(c1)c(-c1nc(-c3c[nH]c4ncccc34)cs1)cn2CCCN1CCCCC1 | 66.1% | 67.5% | -84.6% (active) | -43.3% (active) | 10% (active) | 25.9% | 88.5% | 47.3% |
| CN1CCN(c2ccc3nc(-c4[nH]ncc4Nc4ncnc5[nH]ccc45)[nH]c3c2)CC1 | -3.09% (active) | -41.9% (active) | 0.107% (active) | 3.78% (active) | 3.28% (active) | 2.16% (active) | -23.2% (active) | 10.2% |
| N#C/C(=C\c1ccc(-c2ccc(Cl)cc2)o1)c1nc(-c2ccco2)cs1 | -27.1% (active) | 103% | 101% | 98.5% | 14.5% | 101% | 46.3% | 67.3% |
| C=C(C)[C@@H]1CC[C@]2(C=NCCCNCCCCNCCCN)CC[C@]3(C)[C@H](CC[C@@H]4[C@@]5(C)CCCNC(C)(C)[C@@H]5CC[C@]43C)[C@@H]12 | 90.8% | 98.2% | 94.8% | 88.4% | 89.4% | 77.7% | 100% | 98.2% |
| NC1(N)C=CC2=C(C=C1)C1(N)C3=C(C=CC(N)(N)C=C3)N2C2(N)C3=C(C=CC(N)(N)C=C3)N1C1=C2C=CC(N)(N)C=C1 | 74.5% | 52.4% | 89.8% | 95.4% | 76.2% | 90.2% | 105% | 93.6% |
| CCc1ccc(-c2ccc(Nc3ccccc3)nn2)cc1S(N)(=O)=O | 53.3% | 83.3% | 36.1% | 54.1% | 84.3% | 72.6% | 85.4% | 40.6% |
| Clc1ccccc1-c1nc(Nc2nc3ccccc3s2)nc(C(Cl)(Cl)Cl)n1 | 38.7% | 84.2% | 49% | 39.5% | 32.6% | 19.1% | 54.1% | 31.3% |
| Cn1c(=O)c2c(nc(Br)n2CC(=O)Nc2ccc(F)cc2)n(C)c1=O | 87.2% | 101% | 112% | 105% | 99.2% | 84.5% | 114% | 101% |
